# Source: PubChem BioAssay AID651814 (National Center for Advancing Translational Sciences (NCATS), 2012)
# The campaign covered roughly 2,100 compounds. About 590 (28%) were called active. Another 42% or so got no clear call; they are omitted. Some of the results follow. Unmarked numbers belong to inactive results. Calls follow the shape of the dose curve; as a rule, active = well fitted inhibition curve with a large enough effect; inconclusive = small, poorly fitted or top-dose-only effect; inactive = flat fitted curve, though single readings scatter.
# Target: DNA dC->dU-editing enzyme APOBEC-3F (Homo sapiens) (UniProt Q8IUX4)
# Assay: qHTS for inhibitors of Vif-A3F interactions: Cherry picks; also: nearly all actives have a fitted effect of over 70% in size;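 as to max response: % of control where 0% means no effect; active compounds raise eYFP fluorescence by blocking Vif-driven A3F loss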
# Conditions: HeLa A3F-eYFP + Vif (tagged APOBEC3F with the HIV-1 protein that degrades it), eYFP fluorescence, 24 h
# Summary of the method: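 HeLa cells stably expressing A3F-eYFP plus Vif, cultured overnight, then exposed to compounds at several concentrations for 24 h at 37 deg C. Reduced Vif-driven degradation read as rising eYFP fluorescence (488 nm ex/500-530 nm em) by laser-scanning cytometry; MG132 as positive control.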
# Potency is read from the fitted curve at half-maximal effect.
# Chain of DNA dC->dU-editing enzyme APOBEC-3F (Homo sapiens) (Q8IUX4 whole entry, looked up): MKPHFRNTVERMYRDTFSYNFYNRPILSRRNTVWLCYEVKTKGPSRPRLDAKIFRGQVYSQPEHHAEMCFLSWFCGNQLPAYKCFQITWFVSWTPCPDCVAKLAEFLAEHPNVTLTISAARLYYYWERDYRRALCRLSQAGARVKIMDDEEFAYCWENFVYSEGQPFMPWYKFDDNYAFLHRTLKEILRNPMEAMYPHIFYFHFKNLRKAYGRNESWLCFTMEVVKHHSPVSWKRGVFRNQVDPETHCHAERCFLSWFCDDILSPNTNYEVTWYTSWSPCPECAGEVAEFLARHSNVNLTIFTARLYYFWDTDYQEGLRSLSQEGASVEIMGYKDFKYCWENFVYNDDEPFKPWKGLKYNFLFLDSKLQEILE
Compound,max response [%],Potency
COc1cccc(-c2ccc3c(N)c(C(=O)c4ccc(Cl)cc4)sc3n2)c1,,18.4 µM (active)
CC1=C/C(=C\C=C(C#N)C#N)N(C)c2ccccc21,,2.31 µM (active)
O=C(Cc1cc2ccccc2o1)NCc1ccc(F)cc1,-14,
COC(=O)c1sc(-c2cccs2)cc1NC(=O)/C=C/C(=O)O,-22.3,
CCCOc1ccccc1C1CC(=O)Nc2cc3c(cc21)OCO3 (configuration not stated),-14.8,
CC(=O)Oc1cccc(N2C(=O)c3cccc4c([N+](=O)[O-])ccc(c34)C2=O)c1,,14 µM (active)
O=C(Nc1nc(-c2ccccn2)cs1)C1CCCC1,-4.77,
CC[n+]1c(C=C2C=C(C)OC(C)=C2)sc2ccccc21,,2.31 µM (active)
Nc1c(C(=O)Nc2ccc(S(=O)(=O)N3CCCC3)cc2)sc2nc3cc4c(cc3cc12)CCC4,,6.51 µM (active)
CCOC(=O)c1ccc(NC(=O)CSc2nc(-c3ccc(OC)cc3)cc(C(F)(F)F)c2C#N)cc1,,18.4 µM (active)
Cc1ccc2c(c1)Sc1c(ccc3ccccc13)N2,,16.4 µM (active)
Cc1ccc(S(=O)(=O)N2CCCCC2)cc1NC(=O)Cn1ncc(Cl)c(Cl)c1=O,-13.3,
O=C(CN1C(=O)CSc2ncccc21)Nc1cccc(Cl)c1,-15.2,
CCOc1cc([N+](=O)[O-])cc2c1C(=O)Nc1ccccc1O2,-12,
O=C(NC(=S)N1CCc2ccccc21)c1ccco1,-0.232,
O=C(CSc1nc(-c2ccco2)cc(C(F)(F)F)n1)Nc1cccnc1,-24.4,
CN(C)c1ccc(/C=C/c2cnnc3ccccc23)cc1,,20.6 µM (active)
Cc1ccc(C2=NN(C(=O)c3cccs3)C(c3ccccc3O)C2)cc1 (configuration not stated),-0.929,
CC(=O)c1ccc2cccc3c2c1N=CN3C,,15.8 µM (active)

Compound,max response [%],Potency
CN1C(=S)N(c2cccnc2)C(=O)/C1=C\c1ccc(N(C)C)cc1,,15.8 µM (active)
CCOC(=O)c1sc2cc([N+](=O)[O-])cc(SCC(C)C)c2c1N,,2.06 µM (active)
Cc1ccc(NC(=O)Cc2ccc(-n3cccc3)cc2)c(C)c1,-1.25,
COc1ccc(-n2c(O)c(/C=N/NS(=O)(=O)c3cc(C)ccc3C)c3ccccc3c2=O)cc1OC,,14.6 µM (active)
O=C(/C=C/c1ccco1)NC(=S)Nc1ccc(N2CCCC2)cc1,-28,
O=C(NCc1ccco1)C1Cc2c(-c3cccc(F)c3)ccnc2O1 (configuration not stated),-27.2,
Cc1ccc(C)c(NC(=O)N2CC=C(c3c[nH]c4ccccc34)CC2)c1,-19.7,
CN(C)c1ccc(/C=C/c2ccnc3cc(Cl)ccc23)cc1,,2.91 µM (active)
CS(=O)(=O)N(CC(=O)N1CCN(Cc2ccccc2)CC1)c1ccccc1F,0.272,
CCCCCCN1C[C@H](O)[C@@H](n2cc(COC(=O)c3ccccc3)nn2)C[C@@H]1c1ccc(C)cc1,-0.173,
Cc1cc(C)nc(-n2nc(C)cc2NC(=O)c2ccc(F)cc2F)n1,-0.0521,
O=C(Cn1cnc2c(cnn2-c2ccc(F)cc2)c1=O)NCc1ccco1,-25.6,
N#C/C(=C\c1ccc(-c2ccc(F)cc2F)o1)c1nc2ccccc2[nH]1,,20.6 µM (active)
O=[N+]([O-])c1ccc(N/N=C/c2c[nH]c3ccccc23)c(S(=O)(=O)Nc2ccc(Cl)cc2)c1,,18.4 µM (active)
Cc1c(C(=O)Nc2cnccn2)oc2ccccc12,-18.9,
N#C/C(=C\c1ccc(N2CCOCC2)o1)C(=O)NC1CCCCC1,,15.8 µM (active)
C=CCn1cc(/C=C/c2cc[n+](C)cc2)c2ccccc21,,2.23 µM (active)
CCC(C)Sc1ccc(-c2nc3cc(C)ccn3c2NC2CCCCC2)cc1 (configuration not stated),-4.06,
CN(C)c1ccc(/C=C/c2ccncc2)cc1,-29.1,

Compound,max response [%],Potency
Cc1noc(C)c1C(=O)OCC(=O)Nc1ccccc1SCC#N,-24.1,
NC(=S)N/N=C/c1ccccc1OC(=O)/C=C/c1ccccc1,-3.11,
CC(C)CCNC(=O)c1ccc2c(c1)NC(=O)C(CS(=O)(=O)Cc1cccc(Br)c1)N2 (configuration not stated),0.102,
CN1C2=CC=CC=CC2=[N+](C)C12C([N+](=O)[O-])=CC(=[N+]([O-])[O-])C=C2[N+](=O)[O-] (configuration not stated),-0.344,
O=C(N/N=C/c1ccc([N+](=O)[O-])o1)c1cc2c(ccc3ccccc32)o1,,9.2 µM (active)
O=C(OCC12CC3CC(CC(C3)C1)C2)c1ccc(NCc2cc(O)ccc2O)cc1,-19.8,
O=S(=O)(Nc1nc2ccccc2nc1OCC(F)(F)F)c1cccs1,-0.45,
Cc1ccccc1-n1c(/C=C/c2c(C)n(C)c3ccccc23)nc2ccccc2c1=O,,8.2 µM (active)
CCN(CC)c1ccc2cc(-c3nnc(-c4cccc(Cl)c4)o3)c(=O)oc2c1,,0.58 µM (active)
COC(=O)C1=COC(C)C2CN3CCc4c([nH]c5cc(OC)c(OC)cc45)C3CC12 (configuration not stated),-8.29,
Cc1ccc2c(c1C)NC(=O)CC(c1ccccc1O)=N2,0.01,
CC(C)CC(=O)NC(=S)N(Cc1ccccc1)Cc1ccccc1,-4.2,
CN1C2CCC1/C(=C/c1cccn1C)C(=O)/C2=C\c1cccn1C,,16.4 µM (active)
c1ccc(N=NC2=NN(c3ccccc3)CS2)cc1,0.337,
OCC[n+]1ccc(/C=C/c2c[nH]c3ccccc23)cc1,,8.2 µM (active)
C=CCOC(=O)C1=C(C)Nc2nnnn2C1c1cccs1 (configuration not stated),-1.29,
Cc1ccc2[nH]c(C)c(/C=C/c3cc[n+](C)cc3)c2c1,,0.994 µM (active)
Cc1cc(C)cc(Oc2nc(C(F)(F)F)nc3ccccc23)c1,-26.3,
Cc1c(C)n(Cc2ccccc2)c2ccc(C(=O)NCc3ccco3)cc12,-24.7,
